Sm TGR inh: S. mansoni TGR enzyme inhibition | Potency, µM (top dose mostly 114 µM), for inactives: at the highest dose activity change, negative = inhibition, most hits filed as inhibitors | AID 485364 | purified TGR, DTNB reduction, TNB absorbance 405 nm | Q962Y6 | 360,000 tested, 3% active; further: potency means the concentration at half of the fitted maximal effect; on the % scale 0 is the no-effect control and ±100 the full control effect; nearly all actives have a fitted effect of over 60% in size
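Kinetic colorimetric format: TGR-catalysed, NADPH-driven DTNB reduction monitored via TNB absorbance. Enzyme dispensed at 20 nM; compound exposure 15 min at room temperature before reaction start.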
Shiga toxin inh: inhibitors of Shiga toxin in Vero cells; Vero cells, Shiga toxin protein synthesis inhibition reporter; inhibition, % at 38.7 µM; 290,000 tested, 9.2% active; AID 2315; in the data active means inhibition mostly above about 28%, no sharp cut-off; inactive means mostly below about 43%; further: 0% is about no effect
Tb PYK inh: T. brucei pyruvate kinase inhibition; 410,000 tested, 0.12% active; AID 624173; Potency, µM (highest dose often 76.8 µM), for the others: top-dose activity, negative = inhibition, most hits filed as inhibitors; TbPYK enzyme, Kinase-Glo Plus ATP luminescence, 45 min; Q57TT1; further: potency means the concentration at half of the fitted maximal effect; on the % scale 0 is the no-effect control and ±100 the full control effect; nearly all actives have a fitted effect of over 50% in size
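Assay buffer: 50 mM TEA pH 7.2, 100 mM KCl, 10 mM MgCl2, 0.05% BSA, 0.01% Tween-20. Pyruvate kinase from T. brucei plus substrate met compound, then ADP (130 uM final). Luminescence was read post 45 min RT.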
LmPK inh: LmPK (Leishmania mexicana) enzyme inhibition | Q27686 | purified LmPK, Kinase-Glo ATP luminescence, 1 h | Potency, µM (highest dose often 57.5 µM), for the others: at the highest dose activity change, negative = inhibition, hits mostly inhibitors | 290,000 tested, 0.37% active | AID 1721; further: potency means the concentration at half of the fitted maximal effect; on the % scale 0 is the no-effect control and ±100 the full control effect
Target sequence (Q27686 whole entry, looked up): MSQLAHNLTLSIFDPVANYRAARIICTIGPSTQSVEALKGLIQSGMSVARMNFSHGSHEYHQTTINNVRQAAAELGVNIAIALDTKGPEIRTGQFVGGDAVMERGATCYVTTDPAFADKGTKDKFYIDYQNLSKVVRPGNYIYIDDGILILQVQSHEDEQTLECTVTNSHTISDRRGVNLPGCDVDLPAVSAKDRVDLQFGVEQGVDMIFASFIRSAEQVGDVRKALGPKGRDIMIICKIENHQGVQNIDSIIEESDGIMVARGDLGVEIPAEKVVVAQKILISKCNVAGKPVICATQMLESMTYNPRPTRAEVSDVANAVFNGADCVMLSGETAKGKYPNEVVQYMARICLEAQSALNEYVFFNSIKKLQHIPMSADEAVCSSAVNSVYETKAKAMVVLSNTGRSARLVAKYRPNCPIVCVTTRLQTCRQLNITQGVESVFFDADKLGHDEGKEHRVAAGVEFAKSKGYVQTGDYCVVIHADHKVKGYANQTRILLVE
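Purified LmPK (0.1 nM) converted ADP (0.1 mM) to ATP with PEP (0.5 mM) in imidazole buffer pH 7.2 with KCl and MgCl2, 1 h at room temperature. ATP was read by Kinase-Glo luminescence; data normalized to uninhibited and no-enzyme controls.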
Cycloheximide cs: affects cycloheximide protein synthesis inhibition readout, counter-screen | cell reporter, cycloheximide protein synthesis inhibition counterscreen | max response, % | 300,000 tested, 12% active | AID 2314; in the data active means max response mostly above about 13%, no sharp cut-off; inactive means mostly below about 14%; further: read at 38.3 µM for the half of the compounds with a filed dose; 0% is about no effect
FBPA Giardia inh: inhibitors of Giardia lamblia fructose-1,6-bisphosphate aldolase | A8B2U2 | 290,000 tested, 0.71% active | Potency, µM (doses to about 59.6 µM), for inactives: at the top dose activity, negative = inhibition, most hits filed as inhibitors | purified Giardia FBPA; further: potency means the concentration at half of the fitted maximal effect; on the % scale 0 is the no-effect control and ±100 the full control effect; nearly all actives have a fitted effect of over 55% in size
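40 nM FBPA preincubated 10 min at RT with compound (up to 57.5 uM final), then substrate plus GAPDH/TPI/NAD/arsenate coupling and diaphorase/resazurin added. Fluorescence read after 20 min at RT, 525/598 nm.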
Active calls of the source: *. Many of the other results were omitted from the sample, so hits are more common in it than they were. Unless noted, the call rests on the fitted dose curve; in most records, active means well fitted curve in the direction sought with a large enough effect; inconclusive means small, poorly fitted or top-dose-only effect, or another doubt; inactive means no such curve, though single readings can be large; an effect the other way counts as inactive or inconclusive.

What do the screens show for `COc1cc(/C=N/NC(=O)c2nonc2C)ccc1O`?
Sm TGR inh: -7%; Shiga toxin inh: 63*; Tb PYK inh: -5%; LmPK inh: 14µM*; Cycloheximide cs: 29; FBPA Giardia inh: 1%

Results for CC(=O)Nc1ccc(S(=O)(=O)NC2(C(F)(F)F)NC(=O)N(CCc3ccc(F)cc3)C2=O)cc1 (stereo not drawn) ?
Sm TGR inh: -30%; Tb PYK inh: 10%

What do the screens show for `CCNc1ncc2nc(CCc3ccccc3)c(=O)n(C[C@H]3CCCO3)c2n1`?
FBPA Giardia inh: -2%

Results for O=C(Nc1ccccc1Cl)Nc1ccccc1Cl ?
Sm TGR inh: -5%; Shiga toxin inh: 32; Tb PYK inh: 0%; LmPK inh: 2%; Cycloheximide cs: 21*; FBPA Giardia inh: 0%

How did C[C@H]1C(O)[C@@]23CCC4C5(C=[N+](CCO)C[C@]4(C)CCC5)C2C[C@@H]1C3 (stereo partly drawn) do in these assays?
FBPA Giardia inh: 3%

Results for CS(=O)(=O)N1CCCc2cc(C(=O)Nc3cccc(C(F)(F)F)c3)ccc21 ?
Sm TGR inh: -7%; Tb PYK inh: -4%

What do the screens show for `Cc1ccc(NC(=O)NCCc2c(C)nn(C)c2C)cc1Cl`?
Sm TGR inh: 1%; Tb PYK inh: -5%

Results for C(=N\Nc1ccccc1)/c1nc2ccccc2s1 ?
Sm TGR inh: 8%; Shiga toxin inh: 135*; Tb PYK inh: 0%; LmPK inh: -6%; Cycloheximide cs: 64*; FBPA Giardia inh: 7%

What do the screens show for `COc1ccc(C(=O)Nc2nc3n(n2)C(c2ccccc2)C=C(c2ccccc2)N3)cc1` (stereo not drawn)?
Sm TGR inh: 3.2µM*; Tb PYK inh: -5%

How did O=C(Cn1cc(Cl)c([N+](=O)[O-])n1)NCCC1=CCCCC1 do in these assays?
Sm TGR inh: 19%; Shiga toxin inh: 17; Tb PYK inh: 2%; LmPK inh: -8%; Cycloheximide cs: 15*; FBPA Giardia inh: 0%

What do the screens show for `CC1(C)CC(=O)C(N=Nc2cccc([N+](=O)[O-])c2)=C(O)C1`?
Sm TGR inh: inconclusive; Shiga toxin inh: 63*; Tb PYK inh: -3%; LmPK inh: -30%; Cycloheximide cs: 45*; FBPA Giardia inh: 2%

Results for COc1ccc(-c2noc(N3CCC(C(=O)N(C)c4cc(Cl)ccc4OC)CC3)n2)cc1 ?
Sm TGR inh: -4%; Tb PYK inh: 0%

What do the screens show for `NS(=O)(=O)c1cccc(NC(=O)Cn2cc(C(F)(F)F)cc(Cl)c2=O)c1`?
Sm TGR inh: 10%; Shiga toxin inh: 9; Tb PYK inh: -12%; LmPK inh: -1%; Cycloheximide cs: -1; FBPA Giardia inh: -1%

What do the screens show for `Cc1ccc(NC(=O)n2ncc3c(C)cccc32)c(C)c1`?
Sm TGR inh: -3%; Shiga toxin inh: 34*; Tb PYK inh: 3%; LmPK inh: 2%; Cycloheximide cs: 38*; FBPA Giardia inh: -6%

What do the screens show for `CCC(Oc1ccccc1F)C(=O)Nc1c(C(=O)c2ccccc2)oc2ccccc12` (stereo not drawn)?
Sm TGR inh: 13%; Tb PYK inh: -2%

Results for Cc1ncoc1C(=O)N1CCc2c([nH]c3ccccc23)C1C(C)(C)C (stereo not drawn) ?
Sm TGR inh: -11%; Shiga toxin inh: 10; Tb PYK inh: 2%; LmPK inh: 3%; Cycloheximide cs: 2; FBPA Giardia inh: 1%

What do the screens show for `Cc1ccc(C)c(Nc2ncnc3c2cnn3-c2ccc(F)cc2)c1`?
Sm TGR inh: 11%; Tb PYK inh: -9%

What do the screens show for `CCC1(C)Cc2c(sc3c2c2ncnn2c2nnc(SCC(=O)NCc4ccco4)n32)CO1` (stereo not drawn)?
Sm TGR inh: 45µM*; Shiga toxin inh: -3; Tb PYK inh: -2%; LmPK inh: 6%; Cycloheximide cs: -1; FBPA Giardia inh: 0%

How did c1ccc(Nc2nc3ccccc3n3nnnc23)cc1 do in these assays?
Sm TGR inh: -7%; Shiga toxin inh: 56*; Tb PYK inh: -3%; LmPK inh: -1%; Cycloheximide cs: 45*; FBPA Giardia inh: 4%

What do the screens show for `N=c1oc2ccccc2cc1-c1nc(-c2ccccc2)cs1`?
Sm TGR inh: -3%; Shiga toxin inh: 45*; Tb PYK inh: -4%; LmPK inh: 3%; Cycloheximide cs: 42*; FBPA Giardia inh: 3%

Results for CO/N=C(/C(=O)N[C@@H]1C(=O)N2C(C(=O)[O-])=C(C[n+]3ccn4ncccc43)CS[C@H]12)c1nsc(N)n1 ?
Tb PYK inh: -6%

Results for O=C1NC(=O)C(=Cc2ccc(-c3ccc(F)cc3O)o2)C(=O)N1 ?
Sm TGR inh: inconclusive; Shiga toxin inh: 17; Tb PYK inh: inconclusive; LmPK inh: -1%; Cycloheximide cs: 14*; FBPA Giardia inh: 4%

How did O=C(Cc1ccccc1)N/N=C/c1ccccn1 do in these assays?
Tb PYK inh: 7%

Results for CC(=O)NS(=O)(=O)c1ccc(NC(=O)/C=C/c2ccc(C)o2)cc1 ?
Shiga toxin inh: -1; Tb PYK inh: inconclusive; LmPK inh: 4%; Cycloheximide cs: -2; FBPA Giardia inh: -20%

Results for CN1c2ccsc2/C(=N/Nc2ccc(F)cc2)CS1(=O)=O ?
Sm TGR inh: -20%; Shiga toxin inh: 54; Tb PYK inh: -5%; LmPK inh: 0%; Cycloheximide cs: 27*; FBPA Giardia inh: -12%

How did O=C(CSc1nc2ccccc2[nH]1)NCc1ccc(F)cc1 do in these assays?
Sm TGR inh: 1%; Shiga toxin inh: 29; Tb PYK inh: -16%; LmPK inh: 3%; Cycloheximide cs: 6; FBPA Giardia inh: 3%

What do the screens show for `CCOC(=O)c1ccc(-c2ccc(/C=N/NC(=O)c3cncc(Br)c3)o2)cc1`?
Sm TGR inh: 21%; Shiga toxin inh: 40*; Tb PYK inh: 0%; LmPK inh: 1%; Cycloheximide cs: 13*; FBPA Giardia inh: 5%

How did COc1ccc(CCc2nnc(CCC(=O)N(C)Cc3ccncc3C)o2)cc1 do in these assays?
Sm TGR inh: inconclusive; Shiga toxin inh: 70*; Tb PYK inh: 0%; LmPK inh: -4%; Cycloheximide cs: 22*; FBPA Giardia inh: 6%

What do the screens show for `COc1ccc(NC(=O)c2cc3c(=O)n4ccccc4nc3n2C)cc1OC`?
Sm TGR inh: 3%; Shiga toxin inh: 3; Tb PYK inh: -1%; LmPK inh: -4%; Cycloheximide cs: 5; FBPA Giardia inh: 5%

What do the screens show for `CCCOc1cccc(C(=O)N(Cc2sccc2C)C2CCS(=O)(=O)C2)c1` (stereo not drawn)?
Sm TGR inh: 4%; Tb PYK inh: 4%
